The campaign covered roughly 21,000 compounds. Fewer than 10 were called active. These entries were drawn from the full list. Values without a mark were called inactive.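 Rule for the calls: active = inhibition above 50% at the 20 µM single-dose screen; inactive = the rest.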

In the experiment the target is Alkaline phosphatase, tissue-nonspecific isozyme (Homo sapiens) (UniProt P05186). Nature of the experiment: blockers of alkaline phosphatase TNAP activity – biochemical, colorimetric, phosphate release readout, primary screen (AID 614). As to conditions: purified TNAP, pNPP, malachite green phosphate absorbance; at 20 µM; active compounds read high.
Alkaline phosphatase, tissue-nonspecific isozyme (Homo sapiens), sequence (P05186 whole entry, looked up): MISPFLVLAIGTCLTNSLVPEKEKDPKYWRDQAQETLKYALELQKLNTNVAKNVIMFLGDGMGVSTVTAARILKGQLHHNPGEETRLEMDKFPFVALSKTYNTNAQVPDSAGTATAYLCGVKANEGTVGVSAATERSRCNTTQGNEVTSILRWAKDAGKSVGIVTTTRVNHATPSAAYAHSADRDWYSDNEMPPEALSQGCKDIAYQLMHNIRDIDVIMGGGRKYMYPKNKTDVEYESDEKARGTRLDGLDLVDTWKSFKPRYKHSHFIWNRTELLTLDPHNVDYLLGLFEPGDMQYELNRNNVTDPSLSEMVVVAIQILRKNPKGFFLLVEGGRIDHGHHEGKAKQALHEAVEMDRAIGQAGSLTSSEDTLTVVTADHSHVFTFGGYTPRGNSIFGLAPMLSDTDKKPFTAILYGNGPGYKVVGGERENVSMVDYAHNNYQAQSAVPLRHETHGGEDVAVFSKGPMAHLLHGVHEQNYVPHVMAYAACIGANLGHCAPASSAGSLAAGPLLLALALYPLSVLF
`CC(=O)Nc1cccc2c1[n+]([O-])c(C)c(C)[n+]2[O-]`: the inhibition (as a rule, the change of the read-out against control, counted positive when it falls) was 2.9%.
For `N#CCCN(CCC#N)c1nnc(-c2ccccc2)s1`, the inhibition was 0%.
For `COc1ccc(Cn2cccc(NC(=O)Nc3ccc(C#N)cc3)c2=O)cc1`, the inhibition is 10.4%.
Consider `CCOC(=O)CNC(=O)CSc1nnc(COc2ccc(Cl)cc2)n1CC`, for which the inhibition was 10.6%.
Regarding `CCc1nnc(NC(=O)c2nc3nccc(C)n3n2)s1`, the inhibition was -4.2%.
For the molecule `CNC(=O)c1cc2c(ccc3ccccc32)oc1=N`, the inhibition was 5.2%.
With `CCN(c1ccccc1)S(=O)(=O)c1cccc(C(=O)O)c1`, the inhibition is 1.1%.
Take `CN(C)c1nc2n(c(=O)n1)CCO2`: the inhibition was -3%.
Turning to `COc1ccccc1NC(=O)C1=C(C)NC2=C(C(=O)CCC2)C1c1ccc(C)o1` (centres undefined), the inhibition was -1.3%.
With `C=CCc1cccc2cc(C(=O)N3CCN(C(=O)OCC)CC3)c(=O)oc12`, the inhibition is 5.5%.
For `CC1Cc2ccccc2N1C(=O)CSc1nnc(-c2ccc(S(=O)(=O)N3CCCCC3)cc2)o1` (centres undefined), the inhibition was 12.2%.
The value for `O=c1oc2c(CN3CCCCC3)c(O)ccc2c2c1CCCCC2` was 8.2%; that for `CCn1c(SCC(=O)Nc2cc(C)c(Cl)cc2OC)nnc1-c1ccco1` was 10.5%; that for `O=C(NC1CCCCC1)n1c(=O)oc2cc(S(=O)(=O)N3CCCCC3)ccc21` was 6.7%.
The value for `Cn1c(SCC(=O)OC2CCCCC2)nnc1-c1ccc(S(=O)(=O)N2CCCC2)cc1` was 10.3%; that for `O=C(NCc1cn2ccsc2n1)Nc1cccc(Cl)c1` was 0.5%; that for `CCC1(C)N(O)C(C)(C)C(c2ccc(OC)cc2)=[N+]1[O-]` (centres undefined) was 8.5%.
The value for `CCc1c(O)nc(SCC(=O)N2CCCCC2)n(-c2ccccc2C)c1=O` was 2.1%; that for `Cc1ccc(C(C(=O)NCc2ccco2)N(CC2CCCO2)C(=O)Cn2nnc3ccccc32)cc1` (centres undefined) was 8.3%; that for `CC(C)=C(NC(=O)c1ccco1)C(=O)NCCc1nc2ccccc2[nH]1` was 9.6%.
As for `O=C(O)CCC(=O)N(Cc1ccco1)c1nc(-c2ccccc2)cs1`, the inhibition was 7.9%.
The value for `COC(=O)COc1ccc(S(=O)(=O)Nc2ccc(NC(C)=O)cc2)cc1` was 11.9%.
The value for `CCc1cccc(C)c1NC(=O)CSc1nnc(-c2ccco2)n1N` was 7.1%.
As for `C/C(O)=C\c1nc(=O)c2c(C)cc(C)nc2n1-c1ccccc1`, the inhibition was 10.5%.
The value for `COc1ccccc1N1CCN(C(=O)c2ccc(S(=O)(=O)N3CCCCC3)cc2)CC1` was 11.7%; that for `Cc1ccc(C(C)C)c(OCc2nnc(SCC(=O)Nc3nccs3)n2C)c1` was -5.7%.
The value for `NC(=O)C1CCN(C2OC(=O)c3ccccc32)CC1` (centres undefined) was 0%; that for `O=C(CSc1nnnn1-c1ccc2c(c1)CCC2)Nc1ccc2c(c1)OCCO2` was -0.8%; that for `O=C(CNCCO)NC12CC3CC(CC(C3)C1)C2` was 0%.
With `Cc1nc(NC(CC(C)C)C(=O)O)c2nc(C)oc2n1` (centres undefined), the inhibition is -15%.
For the molecule `O=C1c2oc3ccc(Br)cc3c(=O)c2C(c2cccc(F)c2)N1CCO` (centres undefined), the inhibition is 10.1%.
As to `CC(C)C(=O)N1CCN(CCN=CC2=C(O)CC(c3ccco3)CC2=O)CC1` (centres undefined), the inhibition was 2.1%.
On to `CCOC(=O)c1c(NC(=O)CSc2nnc(C)c(=O)[nH]2)sc2c1CCC2`, for which the inhibition is 10.5%.
`COC(=O)C(NC(C)=O)(Nc1nc2c(s1)CCCC2)C(F)(F)F` (centres undefined): the inhibition is 10.6%.
The value for `CC1Cc2ccccc2N1C(=O)CSc1nc2ccccc2o1` (centres undefined) was 14%; that for `CCCn1c(SCC(N)=O)nnc1C(C)C` was 3.8%; that for `COC(=O)CNC(=O)c1ccc2c(c1)S(=O)(=O)c1ccccc1C2=O` was 14.1%.
The value for `O=C(Oc1ccccc1)c1ccc2nccnc2c1` was 8.8%.
The value for `CC(Sc1nncs1)C(=O)NCc1ccc2c(c1)OCO2` (centres undefined) was 18.9%.
As to `C=CCn1c(C2CC(=O)N(c3ccc(C)cc3)C2)nc2ccccc21` (centres undefined), the inhibition was 8.4%.
`c1ccc2c(CNn3cnnc3)cccc2c1`: the inhibition is 4%.
Consider `O=c1cc(CSc2ccc(Cl)cc2)nc(N2CCOCC2)[nH]1`, for which the inhibition was -11.8%.
The value for `CCCc1nc2c3cnn(-c4cccc(Cl)c4)c3ncn2n1` was -13.7%; that for `Cn1c(=O)c2c(nc(OCc3cccnc3)n2Cc2ccccc2)n(C)c1=O` was 0%.
Consider `O=C(CCCC(=O)N(CC(=O)NC1CCCC1)Cc1ccccc1Cl)Nc1ccccn1`, for which the inhibition was 10.7%.
Turning to `CC12C(=O)N(n3cnnc3)C(=O)C1C1C=CC2C1` (centres undefined), the inhibition was -18.4%.
`Cn1cnc2c1c(=O)n(Cc1c(Cl)cccc1Cl)c(=O)n2C`: the inhibition was 7.6%.
Turning to `COc1ccc(-n2c(C)nc3c(cnn3-c3ccccc3)c2=O)cc1`, the inhibition was -8.2%.
The value for `CC(=O)Nc1ccc(S(=O)(=O)N2CCCC2C(=O)O)cc1` (centres undefined) was 10.8%; that for `COCCn1nnnc1C(c1ccccc1Cl)N1CCN(c2ccccc2OC)CC1` (centres undefined) was 8.5%; that for `CC(Cc1cccs1)NC(=O)NC1CCCCC1` (centres undefined) was 10%.
The value for `CS(=O)(=O)N(CC(=O)N1CCN(c2cccc(Cl)c2)CC1)c1ccccc1` was 0%.
Turning to `O=C(CSc1nnc(-c2cccnc2)n1Cc1ccco1)c1ccc(Cl)cc1`, the inhibition is 8.1%.
Consider `CCN1C(=O)/C(=C\N2CCN(c3ccccc3)CC2)SC1=S`, for which the inhibition is 10.1%.
With `O=C(Nc1c(-c2ccccc2)nc2c(Br)cc(Br)cn12)c1ccco1`, the inhibition is 9.2%.
With `Cc1ccc(C2(c3ccc(C)cc3)NC(=O)N(Cc3c(C)noc3C)C2=O)cc1`, the inhibition is -2%.
The value for `COC(=O)[C@H](C)NC(=O)Nc1ccc(OC(F)(F)F)cc1` was 4.2%; that for `Cc1csc(NC(=O)CN2CCCCCC2)n1` was 14.8%; that for `COc1ccc(-c2nc3n(c2Br)CCC3)cc1` was 0%.
The value for `CCOC(=O)N1CCN(C(=O)C2CCN(S(C)(=O)=O)CC2)CC1` was -0.3%; that for `O=S(=O)(NCc1ccccn1)c1ccc(Br)s1` was -2.3%; that for `COCCNC(=O)CN(C(=O)CCC(=O)Nc1cc(C)on1)c1ccc(C)cc1C` was 14.4%.
The value for `CN1CCN(S(=O)(=O)c2ccc(NC(=O)C3CCCO3)cc2)CC1` (centres undefined) was 11.5%.
For the molecule `C=CCNc1nc(C)nc(OC)n1`, the inhibition is -2.9%.
The value for `CCc1cc(=O)oc2cc(C)cc(OC(C)C(=O)O)c12` (centres undefined) was 8.6%.
The value for `O=S(=O)(O)c1nc2ccccc2n1Cc1ccc(Cl)cc1Cl` was 0%; that for `CCNC(=O)CCc1nc(-c2ccc(C(C)(C)C)cc2)no1` was 2%.
The value for `CC1(C)Oc2ccc(C(=O)N3CCOCC3)cc2N(CC(=O)Nc2ccccc2)C1=O` was -16.7%; that for `COc1cccc(C2/C(=C(/O)c3ccc(F)cc3)C(=O)C(=O)N2CCN(C)C)c1` (centres undefined) was 0.4%.
Turning to `Cc1cccc(N)c1SC1CCCCC1O` (centres undefined), the inhibition is 9.2%.
The value for `CC(C)(C)n1nnc(CCc2nnn(C(C)(C)C)n2)n1` was 0.3%; that for `CCOC(=O)CSc1nnc(NC(=O)c2cccc(S(=O)(=O)N3CCCC3)c2)s1` was 9.6%.
The value for `C=CCNc1nnc(C)c2ccccc12` was 15.4%; that for `COCCNC(=O)C(C#N)c1nc2ccccc2nc1N1CCN(Cc2ccc3c(c2)OCO3)CC1` (centres undefined) was 8.2%; that for `CC1COC2C(O1)N(S(C)(=O)=O)CCN2S(C)(=O)=O` (centres undefined) was 3.4%.
As to `CCn1cc(C(=O)NCc2ccc(OC)cc2OC)c(=O)c2ccc(C)nc21`, the inhibition is 9.9%.
The value for `Cc1cccc(NC(=O)c2ccccc2NC(=O)C(C)(C)C)n1` was 0.8%.
Consider `Cc1cc(C)cc(NC(=O)N2CCC(NC(=O)c3ccc(F)cc3)CC2)c1`, for which the inhibition was 7.3%.
The value for `CSc1nsc(SC)c1NC(=O)OC1CCCCC1` was 0%; that for `COCc1nc2ccccc2n1Cc1ccccc1Br` was 1.7%; that for `c1nnc2c3c4c(sc3ncn12)CCC4` was 9.7%.
The value for `Cc1cc(Cl)c(S(=O)(=O)NCc2cccnc2)cc1OCC(N)=O` was 5.5%.
The value for `O=C(O)c1ccc(NS(=O)(=O)c2cccc3nsnc23)cc1` was 11.8%; that for `Cn1c(=O)[nH]c(=O)c2c1nc(Br)n2CCCCSc1nc2ccccc2o1` was 1.3%; that for `CCOC(=O)c1sc(NC(=O)CSc2nnc(-c3ccco3)o2)c(C(=O)OCC)c1C` was 7.3%.
For `Cc1nc(N2CCCC2C(=O)O)c2oc3ccccc3c2n1` (centres undefined), the inhibition is 10.7%.
The value for `Cc1nc(NCCN)c(C#N)c2c1COC(C)(C)C2` was 5.7%; that for `O=S(=O)(NCc1ccccn1)c1ccc(F)cc1` was 9.6%.
On to `CCN(CC)C(=O)CSc1nnc(-c2cnccn2)n1-c1ccc(C)cc1`, for which the inhibition was 2.9%.
The value for `Cc1ccc(S(=O)(=O)Nc2ccccc2CNc2c(C)n(C)n(-c3ccccc3)c2=O)cc1` was 12.4%.
The value for `CCC1CCCCN1C(=O)Nc1cccc(NC(=O)N2CCCCC2CC)c1` (centres undefined) was 6.5%; that for `Cc1ccc2nc(-c3ccccc3)cc(C(=O)O)c2c1` was 2.9%.
Consider `COc1ccc(Cl)cc1NC(=O)C1CC(=O)N(c2ccc(F)cc2)C1` (centres undefined), for which the inhibition was 4.2%.
Turning to `CCOC(=O)Cn1c(SC)nc2sc3c(c2c1=O)CC(C)(C)OC3`, the inhibition was 11.5%.
On to `CCOC(=O)CCc1c(C)c2ccc(OCc3nn[nH]n3)c(C)c2oc1=O`, for which the inhibition is -5.8%.
The value for `Cc1noc(C)c1CSc1nnc2ccc3ccccc3n12` was 12.2%.
`COc1ccc(CCn2c(-c3ccco3)nc3nc4ccccc4nc32)cc1OC`: the inhibition was 1.5%.
The value for `Cc1cccc2cc(CN(Cc3ccc4c(c3)OCO4)Cc3nnnn3C3CCCC3)c(=O)[nH]c12` was 15%; that for `COc1cc(C(=O)N(Cc2ccc(N(C)C)cc2)C2CCS(=O)(=O)C2)cc(OC)c1OC` (centres undefined) was 8%.
